# Screening results: PubChem, The Scripps Research Institute Molecular Screening Center
# SF-1 inh: blocks the human nuclear receptor SF-1 | CHO-K1 Gal4-SF-1 LBD luciferase reporter | inhibition, % at 10 µM | 65,000 tested, 0.55% active | AID 525;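 active means inhibition above the mean inhibition of all tested compounds plus 3 SD, cut at about 48% in these data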;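 further: 0% = SF-1 transfected cells with DMSO and 100% = mock-transfected cells lacking SF-1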
# Target sequence (Q13285 whole entry, looked up, the tested form may be a part): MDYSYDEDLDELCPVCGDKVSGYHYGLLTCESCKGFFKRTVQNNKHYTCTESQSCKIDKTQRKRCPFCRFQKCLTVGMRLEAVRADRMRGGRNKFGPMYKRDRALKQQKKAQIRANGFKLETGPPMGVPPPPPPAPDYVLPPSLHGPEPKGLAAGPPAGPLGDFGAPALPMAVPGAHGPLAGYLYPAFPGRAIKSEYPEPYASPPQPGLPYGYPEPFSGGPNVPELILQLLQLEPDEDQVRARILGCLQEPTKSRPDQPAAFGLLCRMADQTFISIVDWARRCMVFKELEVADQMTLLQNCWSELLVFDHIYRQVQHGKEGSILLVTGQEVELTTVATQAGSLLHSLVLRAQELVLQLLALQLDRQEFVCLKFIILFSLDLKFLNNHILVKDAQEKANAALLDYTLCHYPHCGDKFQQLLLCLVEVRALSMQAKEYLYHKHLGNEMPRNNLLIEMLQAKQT
# The depositor's hits bear a star. This excerpt belongs to a sample that is enriched for hits.
SMILES,SF-1 inh
Cn1ncnc2c(=O)n(C)c(=O)nc1-2,96.5*
CCCCn1c(O)c(C=NCCCN(CC)CC)c(=O)[nH]c1=O,4.1
COc1cccc(-c2cc(C(F)(F)F)n3nc(C(=O)N4CCC5(CC4)OCCO5)cc3n2)c1,-1.5
CCOP1(=S)Oc2cc3c(cc2C(C(=O)OC)(C(F)(F)F)O1)OCO3 (configuration not stated),-1.2
OC1(c2ccc(F)cc2)CC2CCC(C1)N2Cc1nnnn1C1CCCCC1 (configuration not stated),-14.3
CC(C(N)=O)N1CC(c2ccccc2)CC1=O (configuration not stated),-11.8
C[C@@]1(CO)[C@H](O)CC[C@@]2(C)[C@H]1CC[C@H]1C[C@@H]3C[C@@]12CC[C@]3(O)CO,83.7*
Cc1cccc(N2CCc3c2nc2ccccc2c3N)c1,5.7
CCCCn1c(O)c(C=NCCN2CCCCC2)c(=O)[nH]c1=O,1.4
C=CCn1c(O)c(C(C)=Nc2ccc(C(=O)OCC)cc2)c(=O)[nH]c1=O,4.4
O=C1C2CCN(CC2)[C@@H]1Cc1ccc2ccccc2c1O,-6.6
C[C@]12CCC(=O)C=C1CCC1C2CC[C@@]2(C)C1CC[C@@]2(O)CC#N (some centres not stated),-14.5
COC(=O)N(c1ccccc1)P1(=S)OCCO1,-7.9
COC(=O)c1ccc(N2C(=O)CC(N3CCC(n4c(=O)[nH]c5ccccc54)CC3)C2=O)cc1 (configuration not stated),53.6*
CN1C(=O)C(C2(C#N)CCCCC2)C(=O)N(C)C1=O,-13.1
COc1ccc(C2C(C(=O)N3CCC4(CC3)OCCO4)c3cc(OC)c(OC)cc3C(=O)N2C)cc1 (configuration not stated),12.1
Cc1ccc2cc3cc(C(=O)N4CCC5(CC4)OCCO5)oc3nc2c1,-12.6
COCCn1cc(C(=O)N2CCC3(CC2)OCCO3)c2c3ccccc3n(C)c2c1=O,-0.6
CCOc1cc2[nH]c(=S)n(CCCC(=O)N3CCC4(CC3)OCCO4)c(=O)c2cc1OCC,-4.4
CCC(=NCC1CCCO1)c1c(O)[nH]c(=O)[nH]c1=O (configuration not stated),-1.8
CC(C)NS(=O)(=O)c1ccc(OCC(=O)N2CCN(Cc3ccccc3)CC2)c(Cl)c1,17.3
O=P(CN1CCN(c2ccccc2)CC1)(N1CCCCC1)N1CCCCC1,33.1
C=CCOC(=O)C1=C(C)OC(N)=C(C#N)[C@@]12C(=O)N(CC(N)=O)c1ccccc12,-1.5
CN1CCN(C(=O)COc2ccc(-c3nc4ccccc4s3)cc2)CC1,70.9*
Cc1c2ccncc2c(C)c2c1[nH]c1ccccc12,76.5*
